From PubChem BioAssay (NCI)
Compounds without any hit were thinned out: in the full panel of roughly 79,000, 15% have a hit. Active and inactive are the calls of the source. Rule as the data show it: active = growth inhibition above about 70%; inactive = the rest.

What was measured:
[1] = NCI Yeast Anticancer Drug Screen. Data for the mec2-1 strain (AID 157); conditions: S. cerevisiae mec2-1 strain, active compounds read high
Outline: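 Test agents were screened against the mec2-1 yeast strain, with defined DNA repair or cell cycle alteration. Growth was scored as inhibition against vehicle-only controls.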

[2] = NCI Yeast Anticancer Drug Screen. Data for the rad14 strain (AID 159);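 also: 0% = growth of vehicle-treated control cultures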; conditions: S. cerevisiae rad14 strain growth inhibition, active compounds read high
Outline: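 Here, inhibition of yeast growth was measured after compound exposure, using a strain with a genetic defect in DNA damage repair and vehicle-treated cultures as the reference.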

[3] = NCI Yeast Anticancer Drug Screen. Data for the sgs1 mgt1 strain (AID 161);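 also: 0% = growth of cultures given vehicle only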; conditions: S. cerevisiae sgs1 mgt1 strain, active compounds read high
Outline: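 Mutant yeast exposed to compound; growth scored against vehicle-only wells.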

[4] = NCI Yeast Anticancer Drug Screen. Data for the CLN2oe strain (AID 163);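 also: 0% = growth of vehicle-only control cultures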; conditions: S. cerevisiae CLN2oe strain, active compounds read high
Outline: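 Here, growth inhibition in a cell-cycle-altered yeast strain after compound exposure was quantified against vehicle control growth.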

[5] = NCI Yeast Anticancer Drug Screen. Data for the cln2 rad14 strain (AID 165);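 also: 0% = growth equal to vehicle treated cultures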; conditions: S. cerevisiae cln2 rad14 strain, active compounds read high
Outline: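 Growth of compound-exposed yeast (cln2 rad14 genotype) measured and expressed as inhibition relative to vehicle.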

[6] = NCI Yeast Anticancer Drug Screen. Data for the bub3 strain (AID 167); conditions: S. cerevisiae bub3 mutant strain, active compounds read high
Outline: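 Whole-cell yeast assay. The mutant strain was incubated with compounds, and growth inhibition was determined by comparison with vehicle-treated cells.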

[7] = NCI Yeast Anticancer Drug Screen. Data for the wt2 strain (AID 169);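 also: 0% = growth of vehicle-treated yeast cultures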; conditions: S. cerevisiae wt2 strain growth inhibition, active compounds read high
Outline: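 Genetically defined yeast strains from a DNA-repair/cell-cycle panel were used. Compound-exposed yeast growth was measured, and the inhibition was calculated relative to vehicle treatment.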

[8] = NCI Yeast Anticancer Drug Screen. Data for the mlh1 strain (AID 171);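 also: 0% = growth of vehicle-treated control cultures of the same strain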; conditions: S. cerevisiae mlh1 strain growth inhibition, active compounds read high
Outline: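 Here the genetically defined yeast mutant is grown with each compound, and the extent to which its growth falls below that of vehicle-exposed cells is reported.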

[9] = NCI Yeast Anticancer Drug Screen. Data for the sgs1 strain (AID 173);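 also: 0% = growth of vehicle-only control cultures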; conditions: S. cerevisiae sgs1 mutant, active compounds read high
Outline: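 Relative growth inhibition, referenced to vehicle, was determined in a yeast strain with a defined alteration affecting DNA damage repair or cell cycle control after compound exposure.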

[10] = NCI Yeast Anticancer Drug Screen. Data for the mlh1 rad18 strain (AID 175); conditions: S. cerevisiae mlh1 rad18 strain growth inhibition, active compounds read high
Outline: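 In this whole-cell yeast screen, a strain with altered DNA damage repair is challenged with compound, and its growth is measured against matched vehicle-treated controls.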

[11] = NCI Yeast Anticancer Drug Screen. Data for the rad18 strain (AID 177); conditions: S. cerevisiae rad18 mutant growth inhibition, active compounds read high
Outline: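 Screen uses a yeast strain with a defined lesion in DNA damage repair; compound effect is read as loss of growth compared to untreated vehicle cultures.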

[12] = NCI Yeast Anticancer Drug Screen. Data for the rad52 strain (AID 147);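 also: 0% = growth of vehicle-treated control cultures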; conditions: S. cerevisiae rad52 mutant growth inhibition, active compounds read high
Outline: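 Measured: yeast growth inhibition. System: strain with a defined DNA damage repair alteration. Reference: vehicle-treated control cultures.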

[13] = NCI Yeast Anticancer Drug Screen. Data for the wt1 strain (AID 149);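 also: 0% = growth of vehicle-treated wt1 cultures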; conditions: S. cerevisiae wt1 strain (SPY 50644) growth inhibition, active compounds read high
Outline: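 Measured: growth of wt1 yeast under compound versus vehicle treatment, reported as inhibition.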

[14] = NCI Yeast Anticancer Drug Screen. Data for the rad50EPP+ strain (AID 151);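 also: 0% = growth of vehicle-treated control cultures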; conditions: S. cerevisiae rad50 mutant strain, active compounds read high
Outline: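 One strain with a rad50 alteration (rad50EPP+) was compound-treated, its growth then compared to that of vehicle controls.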

[15] = NCI Yeast Anticancer Drug Screen. Data for the mgt1 strain (AID 153); conditions: S. cerevisiae mgt1 mutant growth inhibition, active compounds read high
Outline: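 After exposure of the mgt1 yeast mutant to compound, growth was measured and reported as inhibition compared with vehicle controls.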

[16] = NCI Yeast Anticancer Drug Screen. Data for the rad50 strain (AID 155);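 also: 0% = growth of vehicle-only cultures of the same strain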; conditions: S. cerevisiae rad50 strain growth inhibition, active compounds read high
Outline: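 Growth of the mutant yeast was measured after compound exposure and referenced to vehicle-treated cultures.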

[17] = at 5.0 µM (retest, dose inferred, filed as 0.5)
[18] = at 50.0 µM (retest, dose inferred, filed as 5.0)

Measured: growth inhibition

CN(C)c1nc(=Nc2cccc(Cl)c2)ss1
active: [1]; at 11.0 µM 96% | [1]; at 33.0 µM 100% | [1]; [18] 99% | [1]; at 50.0 µM 99.7% | [1]; at 100.0 µM 100% | [2]; at 11.0 µM 97% | [2]; at 33.0 µM 99% | [2]; at 100.0 µM 99% | [3]; [17] 90% | [3]; [18] 99% | [3]; at 50.0 µM 99.7% | [4]; at 11.0 µM 71% | [4]; at 33.0 µM 99% | [4]; at 100.0 µM 99% | [5]; [18] 99% | [5]; at 50.0 µM 99.4% | [6]; at 11.0 µM 98% | [6]; at 33.0 µM 99% | [6]; [18] 98% | [6]; at 50.0 µM 98.3% | [6]; at 100.0 µM 99% | [7]; at 11.0 µM 90% | [7]; at 33.0 µM 99% | [7]; at 100.0 µM 99% | [8]; at 11.0 µM 96% | [8]; at 33.0 µM 99% | [8]; at 100.0 µM 99% | [9]; at 11.0 µM 95% | [9]; at 33.0 µM 99% | [9]; at 100.0 µM 99% | [10]; [17] 89% | [10]; [18] 99% | [10]; at 50.0 µM 99.5% | [11]; at 11.0 µM 97% | [11]; at 33.0 µM 99% | [11]; at 100.0 µM 99%
inactive: [1]; [17] 56% | [2]; at 1.2 µM 6% | [2]; at 3.7 µM 30% | [4]; at 1.2 µM -5% | [4]; at 3.7 µM 11% | [5]; [17] 17% | [6]; at 1.2 µM 1% | [6]; at 3.7 µM 28% | [6]; [17] 69% | [7]; at 1.2 µM 9% | [7]; at 3.7 µM 32% | [8]; at 1.2 µM 11% | [8]; at 3.7 µM 50% | [9]; at 1.2 µM 15% | [9]; at 3.7 µM 52% | [11]; at 1.2 µM 12% | [11]; at 3.7 µM 48%

COC(=O)CCC(NC(=S)N/N=C(\C)c1ccccn1)C(=O)OC (stereo unspecified)
active: [12]; at 100.0 µM 90% | [13]; at 100.0 µM 85% | [15]; at 100.0 µM 91% | [16]; at 33.0 µM 72% | [16]; [18] 79% | [16]; at 50.0 µM 77.5% | [16]; at 100.0 µM 93% | [1]; [18] 78% | [1]; at 50.0 µM 77.5% | [1]; at 100.0 µM 90% | [2]; at 100.0 µM 92% | [3]; [18] 80% | [3]; at 50.0 µM 82.8% | [4]; at 100.0 µM 88% | [5]; [18] 82% | [5]; at 50.0 µM 83% | [6]; at 33.0 µM 77% | [6]; [18] 84% | [6]; at 50.0 µM 81.3% | [6]; at 100.0 µM 93% | [7]; at 100.0 µM 87% | [8]; at 100.0 µM 92% | [9]; at 100.0 µM 92% | [10]; [18] 79% | [10]; at 50.0 µM 75.5% | [11]; at 33.0 µM 70% | [11]; at 100.0 µM 91%
inactive: [12]; at 1.2 µM -21% | [12]; at 3.7 µM -27% | [12]; at 11.0 µM 1% | [12]; at 33.0 µM 61% | [13]; at 1.2 µM -10% | [13]; at 3.7 µM -22% | [13]; at 11.0 µM 2% | [13]; at 33.0 µM 47% | [14]; at 1.2 µM 6% | [14]; at 3.7 µM -5% | [14]; at 11.0 µM 2% | [14]; at 33.0 µM 18% | [14]; at 100.0 µM 34% | [15]; at 1.2 µM 14% | [15]; at 3.7 µM 6% | [15]; at 11.0 µM 28% | [15]; at 33.0 µM 64% | [16]; at 1.2 µM 8% | [16]; at 3.7 µM 3% | [16]; [17] 34% | [16]; at 11.0 µM 26% | [1]; at 1.2 µM -11% | [1]; at 3.7 µM -7% | [1]; [17] 9% | [1]; at 11.0 µM 12% | [1]; at 33.0 µM 57% | [2]; at 1.2 µM 2% | [2]; at 3.7 µM -3% | [2]; at 11.0 µM 21% | [2]; at 33.0 µM 69% | [3]; [17] 7% | [4]; at 1.2 µM 7% | [4]; at 3.7 µM 2% | [4]; at 11.0 µM 18% | [4]; at 33.0 µM 62% | [5]; [17] -5% | [6]; at 1.2 µM 24% | [6]; at 3.7 µM 28% | [6]; [17] 22% | [6]; at 11.0 µM 32% | [7]; at 1.2 µM -37% | [7]; at 3.7 µM -29% | [7]; at 11.0 µM -3% | [7]; at 33.0 µM 51% | [8]; at 1.2 µM 20% | [8]; at 3.7 µM 2% | [8]; at 11.0 µM 23% | [8]; at 33.0 µM 62% | [9]; at 1.2 µM -14% | [9]; at 3.7 µM -15% | [9]; at 11.0 µM 20% | [9]; at 33.0 µM 67% | [10]; [17] -13% | [11]; at 1.2 µM -16% | [11]; at 3.7 µM -27% | [11]; at 11.0 µM 10%
